Where “and” joins values, the source holds several entries; their conditions need not be identical. Identical values can stand only once. About 6,900 (3.6%) of roughly 190,000 compounds were called active. Rule as the data show it: active = inhibition above about 50%; inactive = the rest. The sample as a whole holds a higher share of actives than the screen did.

The target of the assay is Huntingtin (Homo sapiens) (UniProt P42858). Briefly: mutant huntingtin-calmodulin interaction inhibitors – biochemical, AlphaScreen, primary screen (AID 1671202).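 Also: 0% = both proteins with DMSO and 100% = one protein alone.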 As to conditions: AlphaScreen His-mHTT/GST-CaM binding, luminescence; at 15 µM; hits give high values.
Huntingtin (Homo sapiens), sequence (P42858 whole entry, looked up, stated change not applied): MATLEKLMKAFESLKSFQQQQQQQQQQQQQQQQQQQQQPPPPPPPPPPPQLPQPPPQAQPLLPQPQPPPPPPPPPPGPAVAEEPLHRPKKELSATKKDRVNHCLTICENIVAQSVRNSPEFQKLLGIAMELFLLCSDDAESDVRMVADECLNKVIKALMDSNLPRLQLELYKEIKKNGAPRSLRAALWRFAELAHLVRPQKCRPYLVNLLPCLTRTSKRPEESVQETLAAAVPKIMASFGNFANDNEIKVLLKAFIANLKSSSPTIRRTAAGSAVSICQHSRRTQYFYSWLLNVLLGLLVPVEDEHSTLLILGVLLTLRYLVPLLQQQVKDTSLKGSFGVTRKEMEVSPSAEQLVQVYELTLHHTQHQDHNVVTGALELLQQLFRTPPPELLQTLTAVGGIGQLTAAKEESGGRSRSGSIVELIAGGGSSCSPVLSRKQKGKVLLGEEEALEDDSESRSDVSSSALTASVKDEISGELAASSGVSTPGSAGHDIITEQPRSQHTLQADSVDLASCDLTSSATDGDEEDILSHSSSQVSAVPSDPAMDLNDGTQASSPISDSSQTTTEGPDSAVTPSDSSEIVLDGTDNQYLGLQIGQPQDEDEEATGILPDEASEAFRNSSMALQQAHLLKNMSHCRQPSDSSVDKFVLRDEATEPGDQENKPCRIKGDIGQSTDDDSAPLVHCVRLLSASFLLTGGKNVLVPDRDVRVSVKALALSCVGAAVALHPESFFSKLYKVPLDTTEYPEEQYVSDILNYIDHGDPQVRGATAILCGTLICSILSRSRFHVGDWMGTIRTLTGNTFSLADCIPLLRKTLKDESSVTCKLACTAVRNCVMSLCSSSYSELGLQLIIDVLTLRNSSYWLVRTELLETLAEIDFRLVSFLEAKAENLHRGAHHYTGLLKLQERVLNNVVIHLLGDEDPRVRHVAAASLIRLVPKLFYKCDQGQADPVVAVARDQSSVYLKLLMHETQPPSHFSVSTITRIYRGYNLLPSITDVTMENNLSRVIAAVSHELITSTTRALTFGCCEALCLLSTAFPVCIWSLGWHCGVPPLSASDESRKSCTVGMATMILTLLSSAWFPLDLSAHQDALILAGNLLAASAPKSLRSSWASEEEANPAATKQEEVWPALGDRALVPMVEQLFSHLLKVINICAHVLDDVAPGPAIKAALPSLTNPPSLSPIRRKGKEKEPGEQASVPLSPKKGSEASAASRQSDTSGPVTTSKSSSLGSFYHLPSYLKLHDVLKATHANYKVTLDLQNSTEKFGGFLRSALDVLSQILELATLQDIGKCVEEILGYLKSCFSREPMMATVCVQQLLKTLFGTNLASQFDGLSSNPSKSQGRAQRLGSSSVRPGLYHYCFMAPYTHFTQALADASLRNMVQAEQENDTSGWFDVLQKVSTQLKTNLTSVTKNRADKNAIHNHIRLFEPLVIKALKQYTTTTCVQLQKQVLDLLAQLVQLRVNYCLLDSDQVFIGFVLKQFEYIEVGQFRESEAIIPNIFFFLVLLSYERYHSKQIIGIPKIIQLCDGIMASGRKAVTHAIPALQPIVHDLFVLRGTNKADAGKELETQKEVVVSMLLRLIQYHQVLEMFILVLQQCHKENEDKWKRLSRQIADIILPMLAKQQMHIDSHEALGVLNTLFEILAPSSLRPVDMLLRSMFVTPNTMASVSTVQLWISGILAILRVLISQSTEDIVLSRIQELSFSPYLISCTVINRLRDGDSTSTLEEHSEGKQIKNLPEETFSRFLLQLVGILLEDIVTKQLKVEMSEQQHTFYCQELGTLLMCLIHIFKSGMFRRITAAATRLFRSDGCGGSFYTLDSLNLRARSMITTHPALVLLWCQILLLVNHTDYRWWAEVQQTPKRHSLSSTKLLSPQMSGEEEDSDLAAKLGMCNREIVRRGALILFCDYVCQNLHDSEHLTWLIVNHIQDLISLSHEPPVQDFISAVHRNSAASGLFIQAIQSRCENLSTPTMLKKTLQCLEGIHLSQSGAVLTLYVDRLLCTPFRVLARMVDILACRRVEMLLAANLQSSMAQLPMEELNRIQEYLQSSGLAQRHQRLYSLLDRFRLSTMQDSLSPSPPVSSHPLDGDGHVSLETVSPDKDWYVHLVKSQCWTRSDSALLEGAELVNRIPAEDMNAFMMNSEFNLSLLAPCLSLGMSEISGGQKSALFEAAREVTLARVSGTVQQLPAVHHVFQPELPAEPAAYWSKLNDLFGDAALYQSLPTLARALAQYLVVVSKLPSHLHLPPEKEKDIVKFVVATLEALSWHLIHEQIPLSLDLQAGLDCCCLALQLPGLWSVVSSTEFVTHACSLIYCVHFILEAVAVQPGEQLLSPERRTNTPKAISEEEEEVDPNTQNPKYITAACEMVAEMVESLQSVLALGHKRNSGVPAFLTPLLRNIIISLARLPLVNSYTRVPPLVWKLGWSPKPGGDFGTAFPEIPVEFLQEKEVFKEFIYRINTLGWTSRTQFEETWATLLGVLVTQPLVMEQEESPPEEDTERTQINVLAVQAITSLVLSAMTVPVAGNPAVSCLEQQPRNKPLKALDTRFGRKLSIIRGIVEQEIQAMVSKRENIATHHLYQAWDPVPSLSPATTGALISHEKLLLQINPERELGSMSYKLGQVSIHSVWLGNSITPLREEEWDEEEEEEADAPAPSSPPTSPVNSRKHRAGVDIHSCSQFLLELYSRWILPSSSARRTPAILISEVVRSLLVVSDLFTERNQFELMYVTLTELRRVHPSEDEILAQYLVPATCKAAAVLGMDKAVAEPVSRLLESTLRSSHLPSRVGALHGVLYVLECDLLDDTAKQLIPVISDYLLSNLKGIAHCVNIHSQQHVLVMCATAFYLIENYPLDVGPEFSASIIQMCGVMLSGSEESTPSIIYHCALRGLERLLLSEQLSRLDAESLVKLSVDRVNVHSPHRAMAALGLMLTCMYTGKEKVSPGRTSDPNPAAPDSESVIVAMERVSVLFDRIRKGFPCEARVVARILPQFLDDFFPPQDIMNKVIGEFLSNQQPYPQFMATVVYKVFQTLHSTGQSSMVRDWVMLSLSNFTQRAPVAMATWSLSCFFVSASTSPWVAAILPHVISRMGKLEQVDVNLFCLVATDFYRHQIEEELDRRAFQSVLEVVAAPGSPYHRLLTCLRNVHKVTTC
Consider `CCOC(=O)c1ccc(NC(=O)c2cccn(Cc3ccc(C(F)(F)F)cc3)c2=O)cc1`, for which the inhibition is 83.3% (active).

With `CC(C)(CNc1ccc([N+](=O)[O-])c2cccnc12)CNS(=O)(=O)c1ccc(Cl)cc1`, the inhibition was 54% (active). Regarding `COc1ccc(CCC(=O)N2CCC3(C2)C(=O)N(C)c2ccc(OC)cc23)cc1` (stereo not given), the inhibition is 6.74% (inactive). To `O=[N+]([O-])c1cccc(C(Cl)Cl)c1` belongs -5.2% (inactive); to `COC(=O)c1ccc2[se]c(CC3CCCCC3)c(I)c2c1`, -13.6% (inactive). With `CN1CCN(c2nnc(C(F)(F)F)s2)CC1`, the inhibition was -5% (inactive).

In the case of `O=C(Cc1c[nH]c2ccccc12)N1CCCN(C2CCN(Cc3ccc(F)cc3)C2=O)CC1` (stereo not given), the inhibition is 44.9% (inactive).

Turning to `Cc1csc(NC(=O)c2cccn(Cc3cccc([N+](=O)[O-])c3)c2=O)n1`, the inhibition is -9.9% (inactive). With `Nc1ccc(-c2ccc(N)c(N)c2)cc1N` the figure was 92.1% (active). To `CC(C)CCNC(=O)CN1C(=O)C(C)N=C(c2ccccc2)c2ccccc21` (stereo not given) belongs 5% (inactive); to `CCN(CC)CCNc1ccc([N+](=O)[O-])c2cccnc12`, -2.5% (inactive) and 9% (inactive). To `O=c1cccc2n1CC1CC2CN(Cc2cc(Cl)ccc2O)C1` (stereo not given) belongs 3.2% (inactive). Take `CCCn1c(=O)cc(C)c2ccc(OCC(=O)N3CCN(C)CC3)cc21`: the inhibition was -3.5% (inactive).

For `CC(=O)c1ccc(OC(NC(=O)Cc2ccccc2)C(Cl)(Cl)Cl)cc1` (stereo not given), the inhibition was 50% (active). To `CC(C)c1cc(=O)n2c(n1)SCC2CC(=O)N1CC2CC(C1)c1cccc(=O)n1C2` (stereo not given) belongs -1.2% (inactive).

For `CCN(CC)CC#CCOc1ccccc1`, the inhibition was -4.9% (inactive).

For the compound `Nc1ccc(Cc2ccc(N)c(Cl)c2)cc1Cl`, the inhibition is 14.7% (inactive).

Consider `CC(C)CCn1c(=O)c(C(=O)Nc2ccccn2)c(O)c2ccccc21`, for which the inhibition was -1% (inactive). With `O=[N+]([O-])c1ccc(NCCNc2ccc([N+](=O)[O-])c3cccnc23)cc1` the figure was 1.26% (inactive).

For `CCCCS(=O)(=O)N1CCC2(C1)C(=O)N(C)c1ccc(OC)cc12` (stereo not given), the inhibition is 12.5% (inactive).

The record behind these values is PubChem BioAssay AID1671202 (University of Kansas High Throughput Screening Laboratory, 2021).
